Rango dissoc inh – qHTS Assay for Inhibitors of RanGTP induced Rango (Ran-regulated importin-beta cargo) - Importin beta complex dissociation. Snurportin-1 (Homo sapiens) + GTP-binding nuclear protein Ran (Homo sapiens) + Importin …. Biochemical FRET Rango-importin beta, RanGTP-induced dissociation. Potency, µM (top dose mostly 46.1 µM), for the others: at the highest dose activity change, negative = inhibition. 0.071% of 340,000 active. AID 540253, 2011; further: potency means the concentration at half of the fitted maximal effect; % of control where 0% means no effect; nearly all actives have a fitted effect of over 45% in size
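Rango FRET biosensor (snurportin-1 IBB flanked by N-terminal EYFP and C-terminal CFP10) at 0.1 uM, with 0.25 uM importin beta in PBS, 1mM DTT, 0.02% Tween-20, 0.1% BSA. 0.6 uM Ran, 2mM GTP and 0.2 uM RCC1 were then added for 45 min at room temperature. Inhibition read as loss of FRET rise.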
MmCpn inh – Inhibitors of TCP-1 ring complex (TRiC) of Methanococcus maripaludis (MmCpn): qHTS; 0.031% of 330,000 active; Potency, µM (top dose mostly 76.9 µM), without a hit: at the highest dose activity, negative = inhibition, usual class: inhibitors; Chaperonin Mm-Cpn (Methanococcus maripaludis); purified Mm-Cpn ATPase, ADP Transcreener TR-FRET; active means well fitted inhibition curve with a large enough effect; inconclusive means small, poorly fitted or top-dose-only effect; further: potency means the concentration at half of the fitted maximal effect; on the % scale 0 is the no-effect control and ±100 the full control effect; nearly all actives have a fitted effect of over 80% in size
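Measured: ADP formation by purified Mm-CPN. Conditions: 25 nM protein, 10 uM ATP, Tris pH 7.4 with Mg2+, K+ and DTT, 37°C for 30 min. Detection: Transcreener HTRF after 30 min at room temperature.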
Rango complex inh – qHTS Assay for Inhibitors of Rango (Ran-regulated importin-beta cargo) - Importin beta complex formation; Importin subunit beta-1 (Homo sapiens), Q14974; Rango CFP/YFP FRET sensor + importin beta, 45 min; Potency, µM (doses to about 92.2 µM), inactives show top-dose inhibition of complex formation; 0.031% of 340,000 active;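 further: potency means the concentration at half of the fitted maximal effect; 0% = DMSO wells and 100% = buffer wells lacking importin beta; nearly all actives have a fitted effect of over 15% in size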
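Inhibition scored from the CFP 486 nm/YFP 530 nm FRET ratio 45 min after adding 0.125 microM importin beta to 50 nM Rango biosensor preincubated 5 min with compound (room temperature, PBS with DTT, Tween-20, BSA). No-importin wells as positive control.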
D3 antag – qHTS of D3 Dopamine Receptor Antagonist: qHTS. D(3) dopamine receptor (Homo sapiens), P35462. D3R cells, DiscoveRx beta-arrestin luminescence, antagonist mode; stronger effect = lower value. max response, negative = inhibition, %. 2.5% of 360,000 active. AID 652054, 2013; in the data active means max response below about -50%; inconclusive means no clear call, values can overlap the other calls; further: on the % scale 0 is the no-effect control and ±100 the full control effect
Target sequence (P35462 whole entry, looked up): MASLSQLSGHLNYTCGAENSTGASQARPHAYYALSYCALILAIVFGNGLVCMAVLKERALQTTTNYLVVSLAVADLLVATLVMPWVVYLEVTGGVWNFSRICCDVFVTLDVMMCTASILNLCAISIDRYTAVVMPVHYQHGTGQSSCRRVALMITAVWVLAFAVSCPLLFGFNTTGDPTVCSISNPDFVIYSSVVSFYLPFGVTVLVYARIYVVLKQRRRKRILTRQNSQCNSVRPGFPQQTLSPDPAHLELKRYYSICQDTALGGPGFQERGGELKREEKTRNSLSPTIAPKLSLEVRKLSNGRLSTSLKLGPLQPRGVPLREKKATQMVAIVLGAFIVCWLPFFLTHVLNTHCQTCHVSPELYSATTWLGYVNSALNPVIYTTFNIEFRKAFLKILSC
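Cells plated overnight at 1500 cells/well, then exposed to library compounds with dopamine controls for 90 minutes at 37 degrees C. DiscoveRx reagent added for 30–60 minutes at room temperature; luminescence read, quantitative HTS format.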
DRD3 agonist – qHTS of D3 Dopamine Receptor Agonist: qHTS; max activation, %; D(3) dopamine receptor (Homo sapiens), P35462; 0.58% of 410,000 active; D3R DiscoveRx beta-arrestin cells, luminescence, 90 min; in the data active means max activation above about 30%; further: 0% is about no effect
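Cells at 1500/well, incubated overnight, then treated with pinned compounds (dopamine as control) for 90 min at 37 degrees C. DiscoveRx reagent added for 30 - 60 minutes at room temperature; luminescence read.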
PTAP TSG101 blk – qHTS Assay for Iinhibitors of HIV-1 Budding by Blocking the Interaction of PTAP/TSG101. Fluorescence polarization, FITC-PTAP peptide / Tsg101 binding. Potency, µM (doses to about 115 µM), inactives show top-dose activity change, negative = inhibition, hits mostly inhibitors. 340,000 tested, under 10 active. AID 493005, 2010; active means well fitted inhibition curve with a large enough effect in the main read-out, with a control signal flat, not every such curve was filed as active; inconclusive means small, poorly fitted or top-dose-only effect, or effect the other way, or a change in a side signal; inactive means no such curve, though single readings can be large or run the other way; further: potency means the concentration at half of the fitted maximal effect; % of control where 0% means no effect
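Fluorescence anisotropy tracks displacement of a FITC-tagged PTAP peptide (50 nM) from the Tsg101 binding domain (10 uM), following a 20 min room-temperature incubation at pH 7.5.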
The depositor's hits bear a star; ! = a repeat was not active. In the library only some 2.9% were active in any assay of this set; here they are far more common. Unless noted, the call rests on the fitted dose curve.

`COc1ccc(S(=O)(=O)N2CCCCCC2)cc1NC(=O)CN(C)Cc1ccc2c(c1)OCO2` gave Rango dissoc inh -9%, MmCpn inh 0%, Rango complex inh -2%, D3 antag -68*, DRD3 agonist -22 and PTAP TSG101 blk -4%.
For O=C(COc1ccc(Cl)cc1Cl)N/N=C/CCc1ccccc1 the results were Rango dissoc inh -12%, MmCpn inh -2%, Rango complex inh 4%, D3 antag -55*, DRD3 agonist -2 and PTAP TSG101 blk -7%.
`Cc1cc([N+](=O)[O-])nn1Cc1noc(C(=O)NCCCn2ccnc2)n1` gave Rango dissoc inh -8%, MmCpn inh 0%, Rango complex inh -4%, D3 antag 7, DRD3 agonist 3 and PTAP TSG101 blk -1%.
Screening N#CC1=C(N)C(C#N)(C#N)C(c2cccnc2)C2CN(C(=O)OCc3ccccc3)CC=C12 (stereo unspecified) returned Rango dissoc inh inconclusive, MmCpn inh -4%, Rango complex inh inconclusive, D3 antag -74*, DRD3 agonist -6 and PTAP TSG101 blk -7%.
Screening CCn1nc(C(=O)Nc2ccc3nc(C)sc3c2)c2ccccc2c1=O returned Rango dissoc inh 4%, MmCpn inh -4%, Rango complex inh 1%, D3 antag -86*, DRD3 agonist 1 and PTAP TSG101 blk -1%.
CCc1ccc(NCc2cc3cc4c(cc3n(CC(=O)Nc3ccc(Cl)cc3)c2=O)OCO4)cc1 was read as DRD3 agonist -10.
`CC(C(=O)Nc1ccccc1C(F)(F)F)n1nc(-c2ccccc2)c2c(c1=O)CCCC2` (stereo unspecified) gave DRD3 agonist -1.
For CN1Cc2c(N3CCOCC3)nc3sc(C#N)c(N)c3c2CC1(C)C the results were Rango dissoc inh 0%, MmCpn inh -4%, Rango complex inh -4%, D3 antag 47, DRD3 agonist 0 and PTAP TSG101 blk -3%.
Cc1c(Cl)cccc1N1CCn2c1nc1c2c(=O)n(CC(=O)O)c(=O)n1C was read as DRD3 agonist -7.
COc1ccc(Cl)c(-c2cc(C(=O)Nc3ccccc3)[nH]n2)c1 was read as D3 antag 0 and DRD3 agonist -19.
`COc1ccccc1/C=C/C=N/N1CCN(Cc2ccccc2)CC1` gave Rango dissoc inh 12%, MmCpn inh 0%, Rango complex inh 0%, D3 antag -5, DRD3 agonist 3 and PTAP TSG101 blk 1%.
For Cc1ccc(S(=O)(=O)c2nc(-c3ccccc3)oc2SCC(=O)NC2CCCCC2)cc1 the results were DRD3 agonist 64*.
`NC(c1ccc(F)c(F)c1)c1nc(-c2cc(F)cc(F)c2)cs1` (stereo unspecified) gave D3 antag -72* and DRD3 agonist 9.
Screening COc1ccc2[nH]c3c(Cl)ncnc3c2c1 returned Rango dissoc inh -4%, MmCpn inh -2%, Rango complex inh 0%, D3 antag -7, DRD3 agonist -2 and PTAP TSG101 blk -2%.
`C[C@]12CCC(=O)C[C@@H]1CC[C@@H]1[C@@H]2CC[C@]2(C)C=CC[C@@H]12` gave Rango dissoc inh 5%, MmCpn inh -2%, Rango complex inh -1%, D3 antag 19, DRD3 agonist 35*! and PTAP TSG101 blk -3%.
`COc1ccccc1N1CCN(CCCC(=O)c2ccc(F)cc2)CC1` gave Rango dissoc inh -10%, MmCpn inh -2%, Rango complex inh 4%, D3 antag -98*, DRD3 agonist -88 and PTAP TSG101 blk -5%.
COc1cccc(NC(=O)c2ccc(-c3nc(COc4ccc(C)cc4)c(C)o3)cc2)c1 was read as DRD3 agonist 1.
Screening CC(C)OC(=O)c1c(NC(=O)COc2cccc(Br)c2)sc2c1CCCC2 returned DRD3 agonist -8.
Screening O=C1OC2(c3ccccc31)c1cc(I)c(O)c(I)c1Oc1c2cc(I)c(O)c1I returned MmCpn inh 32µM* and DRD3 agonist -34.
For S=c1[nH]nc(-c2cc(-c3ccccc3)n[nH]2)n1/N=C/c1ccc(Cl)c(Cl)c1 the results were Rango dissoc inh -6%, MmCpn inh 1%, Rango complex inh 3%, D3 antag -8, DRD3 agonist -4 and PTAP TSG101 blk -2%.
COc1ccc2[nH]c3c(=S)nc[nH]c3c2c1 was read as Rango dissoc inh -1%, MmCpn inh -15%, Rango complex inh -1%, D3 antag -56*, DRD3 agonist 2 and PTAP TSG101 blk 0%.
Screening CC(=O)Nc1ccc(-c2ccnc3c2CC(C)(C(=O)Nc2ccccc2)O3)cc1 (stereo unspecified) returned D3 antag -23 and DRD3 agonist 2.
Screening Cn1c(NCc2cccc(Br)c2)nc2ccccc21 returned Rango dissoc inh -11%, MmCpn inh -1%, Rango complex inh 2%, D3 antag -58*, DRD3 agonist -13 and PTAP TSG101 blk -6%.
`CCCN(Cc1cccs1)C(=O)Nc1ccc(F)c(Cl)c1` gave DRD3 agonist 3.
`CCCCC(=O)OCc1cc(=O)n2nc(C3CCCCC3)sc2n1` gave DRD3 agonist 6.
COc1ccc(N2CCN(C(CNC(=O)C(=O)NCC3CCCO3)c3ccco3)CC2)cc1 (stereo unspecified) was read as Rango dissoc inh 3%, MmCpn inh 0%, Rango complex inh 0%, D3 antag -8, DRD3 agonist -3 and PTAP TSG101 blk -4%.

Screening results (PubChem BioAssay)
